Results filed as inconclusive are left out. Calls of active or inactive are those of the source. Calls follow the shape of the dose curve; as a rule, active = well fitted curve in the direction sought with a large enough effect; inconclusive = small, poorly fitted or top-dose-only effect, or another doubt; inactive = no such curve, though single readings can be large; an effect the other way counts as inactive or inconclusive.
Key:
[1] = Panc-1005 Cancer Cell Toxicity qHTS against the NCATS CANVASS Library (AID 1347349); also: nearly all actives have a fitted effect of over 60% in size
In short: (§1)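 Step one: seed 1000 cells per well. Step two: incubate 4 h. Step three: add test compounds in 11 concentrations. Step four: culture 72 h, then add CellTiter-Glo and record luminescence after 15min.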

[2] = SW1088 Cancer Cell Toxicity qHTS against the NCATS CANVASS Library (AID 1347350); also: nearly all actives have a fitted effect of over 75% in size
In short: as §1

[3] = U-118MG Cancer Cell Toxicity qHTS against the NCATS CANVASS Library (AID 1347351); conditions: U-118MG viability, CellTiter-Glo luminescence, 72 h; at 38.3 µM (top of the series)
In short: as §1

[4] = COV-362 Cancer Cell Toxicity qHTS against the NCATS CANVASS Library (AID 1347352)
In short: (§2)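 Cells were seeded at 1000 per well and allowed to settle 4 hours at 37 degrees C before pin transfer of compounds as an 11-point series. Viability was read by CellTiter-Glo luminescence after 72 hours' exposure.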

[5] = A2780 Cisplatin Sensitive Ovarian Cancer Cell Toxicity qHTS against the NCATS CANVASS Library (AID 1347353); conditions: A2780 ovarian cancer viability, ATPLite luminescence, 72 h; at 46.1 µM (top of the series); also: nearly all actives have a fitted effect of over 60% in size
In short: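 A2780 cisplatin-sensitive cells (750 per well) were seeded, left 4 h at 37 °C, then pin-dosed in an 11-point series. After 72 h at 37 °C/5% CO2, viability was measured as ATPLite luminescence.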

[6] = UWB1.289-WTBRCA1 Cancer Cell Toxicity qHTS against the NCATS CANVASS Library (AID 1347354); conditions: UWB1.289-WTBRCA1 viability, CellTiter-Glo luminescence, 72 h; at 38.3 µM (top of the series)
In short: as §2

[7] = HEK-293 Cancer Cell Toxicity qHTS against the NCATS CANVASS Library (AID 1347355); conditions: HEK-293 viability, CellTiter-Glo luminescence, 72 h; at 46.1 µM (top of the series); also: nearly all actives have a fitted effect of over 65% in size
In short: as §2

[8] = HPAF-II 24hr Apoptosis Induction qHTS against the NCATS CANVASS Library (AID 1347356)
In short: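 HPAF-II cells (500/well) in DMEM + 10% FBS were treated with an 11-point compound series for 24 hours at 37 degrees C. Caspase-3/7 activity was then read by Caspase-Glo DEVD luminescence after 15 min.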

[9] = HEK293 18hr Apoptosis Induction qHTS against the NCATS CANVASS Library (AID 1347357)
In short: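 Caspase-3/7 luminescence (DEVD substrate, Caspase-Glo) after 18 h compound exposure of HEK293 cells, 500 cells/well; 11-point series; doxorubicin titration as control.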

[10] = HPAF-II 12hr Apoptosis Induction qHTS against the NCATS CANVASS Library (AID 1347358)
In short: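 HPAF-II cells (500/well, DMEM + 10% FBS) were exposed to compounds for 12 hours at 37 degrees C. Caspase-3/7 activity was then read by Caspase-Glo 3/7 luminescence after 15 min at room temperature.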

[11] = HEK293 24hr Apoptosis Induction qHTS against the NCATS CANVASS Library (AID 1347359)
In short: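 HEK293 cells (500/well, DMEM + 10% FBS) were exposed to compounds in an 11-point series for 24 hours at 37 degrees C, then caspase-3/7 activity was read by Caspase-Glo DEVD luciferase luminescence after 15 min.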

[12] = HPAF-II 18hr Apoptosis Induction qHTS against the NCATS CANVASS Library (AID 1347360)
In short: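 Caspase-Glo 3/7 luminescence (DEVD substrate) after 15 min RT; HPAF-II, 500 cells/well, 18 h compound exposure at 37 degrees C, qHTS series; doxorubicin control 0.1nM - 4uM.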

[13] = HEK293 12hr Apoptosis Induction qHTS against the NCATS CANVASS Library (AID 1347361)
In short: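 500 HEK293 cells/well; cpds pin-transferred, 11-pt conc series; 12 h, 37 degrees C/5% CO2; Caspase-Glo 3/7 added, 15 min RT dark; luminescence.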

[14] = test system: NAD(P)H diaphorase (Clostridium kluyveri); test: Diaphorse counterscreen qHTS: Assay Interference Panel against the NCATS CANVASS Library (AID 1347362)
In short: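 Clostridium kluyveri diaphorase in PBS with 0.01% Tween-20 was preincubated 15 min at room temperature in the dark with compounds (11-point series). Resorufin fluorescence (ex 525/20, em 598/25) was read 5 min after adding resazurin/NADH.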

[15] = target: Luciferin 4-monooxygenase (Photinus pyralis) (UniProt P08659); test: Firefly luciferase counterscreen qHTS: Assay Interference Panel against the NCATS CANVASS Library (AID 1347363)
In short: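 Purified P. pyralis luciferase was added to compounds (11-point series) preincubated 15 min at room temperature with substrate containing 0.013 mM D-luciferin and 0.013 mM ATP; luminescence was read after 5 min.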

[16] = KB-8-5-11 Cancer Cell Toxicity qHTS against the NCATS CANVASS Library (AID 1347364); conditions: KB-8-5-11 MDR cells viability, CellTiter-Glo, 72 h; at 46.1 µM (top of the series); also: nearly all actives have a fitted effect of over 75% in size
In short: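 KB-8-5-11 cells (500/well) in DMEM + 10% FBS were exposed to compounds in an 11-point qHTS series for 72 hr at 37C, 5% CO2. Viability was read by CellTiter-Glo luminescence.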

[17] = SDT Cancer Cell Toxicity qHTS against the NCATS CANVASS Library (AID 1347365); conditions: SDT dog glioma viability, ATP luminescence, 72 h; at 46.1 µM (top of the series); also: nearly all actives have a fitted effect of over 60% in size
In short: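 SDT canine glioma cells (500 cells/well) were exposed to compounds in an 11-point series for 72 hr at 37C, 5% CO2; viability was read as ATP content by CellTiterGlo luminescence.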

[18] = KB-3-1 Cancer Cell Toxicity qHTS against the NCATS CANVASS Library (AID 1347366); also: nearly all actives have a fitted effect of over 75% in size
In short: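 500 KB-3-1 cells/well; compounds pin-transferred, 11-pnt series; 72 hr, 37C/5% CO2; CellTiter-Glo, 10 min RT; luminescence read-out.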

[19] = qHTS for ATAD5 Agonist screened against the NCATS CANVASS Library (AID 1347367)
In short: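 Luminescence read-out: ATAD5-driven luciferase in stably transfected HEK 293T cells, which rises post-transcriptionally with DNA damage. Cells were exposed 16hr at 37C to test compound; a CellTiter-Fluor fluorescence read (1hr) measured viability first.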

[20] = G06 Cancer Cell Toxicity qHTS against the NCATS CANVASS Library (AID 1347368); conditions: G06 dog glioma cells, viability ATP luminescence, 72 h; at 46.1 µM (top of the series); also: nearly all actives have a fitted effect of over 60% in size
In short: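 G06 dog glioma cells seeded at 500 cells/well were exposed to compounds (11-point qHTS series) for 72 hr at 37C, 5% CO2; viability read as ATP content by CellTiterGlo luminescence.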

Measured: outcome

Luciferin 4-monooxygenase (Photinus pyralis), sequence (P08659 whole entry, looked up): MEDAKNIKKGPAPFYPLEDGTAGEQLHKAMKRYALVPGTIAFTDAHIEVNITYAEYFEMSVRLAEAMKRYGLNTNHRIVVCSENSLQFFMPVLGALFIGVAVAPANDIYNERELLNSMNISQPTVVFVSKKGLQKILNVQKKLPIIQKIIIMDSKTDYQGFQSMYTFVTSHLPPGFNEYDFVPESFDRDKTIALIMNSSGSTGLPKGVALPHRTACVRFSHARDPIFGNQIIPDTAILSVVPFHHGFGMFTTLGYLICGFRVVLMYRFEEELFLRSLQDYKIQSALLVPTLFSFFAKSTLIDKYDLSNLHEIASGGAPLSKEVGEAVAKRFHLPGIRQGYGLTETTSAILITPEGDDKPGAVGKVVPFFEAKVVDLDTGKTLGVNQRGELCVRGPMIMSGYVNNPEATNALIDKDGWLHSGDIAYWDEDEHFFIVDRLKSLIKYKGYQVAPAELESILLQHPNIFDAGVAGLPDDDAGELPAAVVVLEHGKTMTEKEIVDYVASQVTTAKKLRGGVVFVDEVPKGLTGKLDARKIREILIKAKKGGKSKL

NCC(O)c1ccc(O)cc1 (stereo not given)
inactive: all assays above

From PubChem BioAssay (NCATS)
